The nature of experiment [1]: compounds binding Alexa647 anti-His antibody – biochemical, small-molecule microarray, 635 nm fluorescence, artefact control for SMM control protein annotation, primary screen (AID 1128).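 Note: score merges feature fluorescence with signal-to-noise for each printed compound spot.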 The conditions noted are these: higher = more signal.
The subject of experiment [2] is Human papillomavirus type 1a E7 protein (residues 1-88). The experiment can be described thus: HPV1a E7 small-molecule binders, primary screen, biochemical, small-molecule microarray, residues 1-88, 635 nm (AID 1129). Conditions: small-molecule microarray binding, fluorescence 635 nm; higher = more signal.
In experiment [3] the target is Focal adhesion kinase 1 (Homo sapiens) (UniProt Q05397). In words: PTK2 protein binding on printed compound slides – biochemical, small-molecule microarray, 635/667 nm fluorescence, BSA, DTT, primary screen (AID 1130).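 Note: composite of spot emission at 667 nm and signal to noise over triplicate slides.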 The conditions noted are these: 635 nm fluorescence, higher = more signal.
The subject of experiment [4] is Fibrinogen (Alexa647-labelled). In words: Alexa647-fibrinogen binding to printed small molecules – biochemical, small-molecule microarray, 635/667 nm fluorescence, artefact control for SMM control-protein annotation, profiling panel (AID 1131).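 Note: z-score merges 667 nm fluorescence with per-spot signal-to-noise over triplicate slides.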 The conditions noted are these: fibrinogen-A647 binding fluorescence, higher = more signal.
In experiment [5] the target is Follistatin (Homo sapiens) (UniProt P19883). The experiment can be described thus: FST protein binding to printed compounds – biochemical, small-molecule microarray, 635/667 nm fluorescence, primary screen (AID 1132). Conditions: 635 nm fluorescence, higher = more signal.
For experiment [6], the target named is Fibroblast growth factor 2 (Homo sapiens) (UniProt P09038). In words: basic fibroblast growth factor binding to printed compounds – biochemical, small-molecule microarray, 635/667 nm fluorescence, primary screen (AID 1133). The conditions noted are these: FGF2, fluorescence 635/667, higher = more signal.
Experiment [7] is described as follows: JC-1 mitochondrial potential readout, lung cancer cells – cell-based, A549, JC-1 fluorescence, basal, 24 h, 100 nL, profiling panel (AID 1138).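 Note: A549 lung adenocarcinoma cells under basal conditions with no added stimulus; test concentration not given here.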 Conditions: higher = more signal.
The subject of a further experiment is Lefty1. In words: Lefty1 protein binding to printed compounds – biochemical, small-molecule microarray, 635/667 nm fluorescence, primary screen (AID 1139). The conditions noted are these: fluorescence 635/667, higher = more signal.
Experiment [8] relates to wheat germ agglutinin (Triticum aestivum), Alexa647-labelled. The experiment can be described thus: Alexa647-WGA lectin binding to printed small molecules – biochemical, small-molecule microarray, 635/667 nm fluorescence, artefact control for SMM control-protein annotation, profiling panel (AID 1140).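 Note: score merges 667 nm feature emission with signal to noise over triplicate slides.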 The conditions noted are these: WGA-A647 binding, 635 nm fluorescence, higher = more signal.

The target in experiment [9] is Luciferin 4-monooxygenase (Photinus pyralis) (UniProt P08659). In words: inhibition of purified Photinus pyralis luciferase – biochemical, luminescence, purified enzyme, 2006 set, primary screen (AID 1141).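 Note: cell-free assay with purified firefly luciferase at 100 ng per well in PBS; test concentration not given here.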 Conditions: purified firefly luciferase, SteadyGlo luminescence, 30 min; higher = more signal, called active from +8 up or from −8 down.
Experiment [10] has as its system Wnt5a (protein binding on small-molecule microarray). In words: small molecules binding Wnt5a protein – biophysical, small-molecule microarray, 635/667 nm fluorescence, primary screen (AID 1142).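 Note: fluorescence read at 667 nm with signal to noise per printed feature.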 Conditions: 635 nm fluorescence, higher = more signal.
The nature of experiment [11]: ATP-based viability of Huh7 replicon cells – cell-based, CellTiter-Glo luminescence, basal, 48 h, cytotoxicity control for HCV replication inhibitor project, primary screen (AID 1143).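 Note: Huh7 hepatoma cells carrying a hepatitis C replication reporter with no stimulus; test concentration not given here.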 Conditions: higher = more signal, called active from +8 up or from −8 down. (In general: Replicon systems follow genome replication, usually without infectious particles.)
The nature of experiment [12]: Pseudomonas biofilm growth suppression – PAO1 strain, BacTiter-Glo luminescence, LB-PBS, primary screen (AID 1144). The conditions noted are these: P. aeruginosa PAO1 biofilm, 12 h, higher = more signal.
Experiment [13] is described as follows: basal CRE-LacZ reporter activity in PC12 – cell-based, unstimulated, primary screen (AID 1145). The conditions noted are these: no forskolin, luminescence, 4.5 h, higher = more signal, called active from +8 up or from −8 down.
Experiment [14] in a line: forskolin-driven CRE-LacZ activity in PC12 – cell-based, CRE-LacZ reporter, forskolin-stimulated, primary screen (AID 1146).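 Note: PC12 cells with 6xCRE LacZ reporter stimulated by forskolin 10 µM; beta-galactosidase reporter signal reflecting CREB driven transcription.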 The conditions noted are these: luminescence, 4.5 h, higher = more signal, called active from +8 up or from −8 down.
In experiment [15] the target is Streptavidin (Streptomyces avidinii) (UniProt P22629). The experiment can be described thus: compounds binding control protein streptavidin – biophysical, small-molecule microarray, 635/667 nm fluorescence, artefact control for SMM compound annotation, primary screen (AID 1147).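 Note: signal reflects streptavidin binding to arrayed compounds as a control protein.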 Conditions: higher = more signal.
Experiment [16] in a line: probe aInhba binding on compound microarray – biochemical, small-molecule microarray, 635/667 nm fluorescence, primary screen (AID 1148).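 Note: score merges 667nm spot fluorescence with signal-to-noise for antibody binding to printed compounds.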 The conditions noted are these: higher = more signal.
The target of experiment [17] is Torsin-1A (Homo sapiens) (UniProt O14656). The experiment can be described thus: TOR1A wild-type binding on microarray – cell lysate, small-molecule microarray, lysate, 635/667 nm, primary screen (AID 1149). Conditions: COS7 hTOR1A-WT lysate, 635 nm fluorescence, higher = more signal.
The target is the same in experiment [18]. The experiment can be described thus: torsin A mutant lysate binding on microarrays – cell lysate, small-molecule microarray, COS7 lysate, 635/667 nm fluorescence, primary screen (AID 1150).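 Note: score pools 667 nm emission and signal to noise measuring lysate protein binding.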 The conditions noted are these: COS7 hTOR1A mutant lysate, 635 nm fluorescence, higher = more signal.
In experiment [19] the test system is Sonic hedgehog protein (Shh). In words: Sonic hedgehog microarray binding compounds – biochemical, small-molecule microarray, 635/667 nm fluorescence, primary screen (AID 1151).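 Note: Shh protein binding to compounds spotted on small-molecule microarray slides; score combines spot fluorescence intensity with signal-to-noise across triplicate slides.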 Conditions: 635 nm fluorescence, higher = more signal.

Activity calls are given as the source filed them. Unless noted, the rule behind the calls is not given here.

Focal adhesion kinase 1 (Homo sapiens), sequence (Q05397 whole entry, looked up): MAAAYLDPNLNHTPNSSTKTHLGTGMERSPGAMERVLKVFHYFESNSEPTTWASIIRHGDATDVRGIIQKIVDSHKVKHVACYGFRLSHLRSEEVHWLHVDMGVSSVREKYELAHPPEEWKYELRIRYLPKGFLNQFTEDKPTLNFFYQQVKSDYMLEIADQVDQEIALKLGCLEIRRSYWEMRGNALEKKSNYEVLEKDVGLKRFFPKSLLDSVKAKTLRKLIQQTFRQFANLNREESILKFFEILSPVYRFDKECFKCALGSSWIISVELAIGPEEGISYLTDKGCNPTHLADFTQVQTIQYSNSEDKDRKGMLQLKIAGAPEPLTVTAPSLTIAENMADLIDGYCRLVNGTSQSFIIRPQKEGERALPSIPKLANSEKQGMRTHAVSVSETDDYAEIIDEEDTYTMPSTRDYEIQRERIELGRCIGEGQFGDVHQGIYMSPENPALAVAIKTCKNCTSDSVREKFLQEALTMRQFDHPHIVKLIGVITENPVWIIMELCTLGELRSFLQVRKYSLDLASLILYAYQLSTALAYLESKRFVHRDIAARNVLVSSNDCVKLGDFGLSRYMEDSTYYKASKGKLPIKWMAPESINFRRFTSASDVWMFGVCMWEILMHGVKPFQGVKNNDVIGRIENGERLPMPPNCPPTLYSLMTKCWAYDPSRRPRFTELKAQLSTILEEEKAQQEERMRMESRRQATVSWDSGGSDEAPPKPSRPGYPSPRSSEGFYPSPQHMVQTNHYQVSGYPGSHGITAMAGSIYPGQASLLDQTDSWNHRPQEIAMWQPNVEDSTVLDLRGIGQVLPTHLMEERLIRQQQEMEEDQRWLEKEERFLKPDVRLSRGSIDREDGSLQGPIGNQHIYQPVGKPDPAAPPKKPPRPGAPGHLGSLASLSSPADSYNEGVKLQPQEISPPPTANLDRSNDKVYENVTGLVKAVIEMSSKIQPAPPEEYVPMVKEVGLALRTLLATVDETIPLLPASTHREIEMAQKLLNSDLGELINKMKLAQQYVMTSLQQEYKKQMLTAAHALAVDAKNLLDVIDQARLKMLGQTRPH
Follistatin (Homo sapiens), sequence (P19883 whole entry, looked up): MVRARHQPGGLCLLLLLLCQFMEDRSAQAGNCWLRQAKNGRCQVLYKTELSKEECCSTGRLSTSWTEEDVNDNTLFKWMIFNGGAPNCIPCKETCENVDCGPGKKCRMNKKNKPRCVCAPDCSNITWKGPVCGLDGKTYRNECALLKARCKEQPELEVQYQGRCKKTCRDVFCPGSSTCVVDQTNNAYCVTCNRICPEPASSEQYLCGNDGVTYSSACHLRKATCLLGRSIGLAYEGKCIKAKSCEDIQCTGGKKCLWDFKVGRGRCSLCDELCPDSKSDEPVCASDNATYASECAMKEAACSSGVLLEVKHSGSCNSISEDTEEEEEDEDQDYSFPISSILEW
Torsin-1A (Homo sapiens), sequence (O14656 whole entry, looked up): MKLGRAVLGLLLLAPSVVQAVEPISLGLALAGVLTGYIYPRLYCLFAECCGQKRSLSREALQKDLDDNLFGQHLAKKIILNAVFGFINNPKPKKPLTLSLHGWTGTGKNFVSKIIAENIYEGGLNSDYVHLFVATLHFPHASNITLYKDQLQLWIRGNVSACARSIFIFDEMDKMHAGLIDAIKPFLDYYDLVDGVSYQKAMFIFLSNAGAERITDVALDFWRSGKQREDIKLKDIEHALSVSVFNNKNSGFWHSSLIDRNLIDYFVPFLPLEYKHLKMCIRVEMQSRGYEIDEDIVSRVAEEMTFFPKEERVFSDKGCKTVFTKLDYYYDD
Fibroblast growth factor 2 (Homo sapiens), sequence (P09038 whole entry, looked up): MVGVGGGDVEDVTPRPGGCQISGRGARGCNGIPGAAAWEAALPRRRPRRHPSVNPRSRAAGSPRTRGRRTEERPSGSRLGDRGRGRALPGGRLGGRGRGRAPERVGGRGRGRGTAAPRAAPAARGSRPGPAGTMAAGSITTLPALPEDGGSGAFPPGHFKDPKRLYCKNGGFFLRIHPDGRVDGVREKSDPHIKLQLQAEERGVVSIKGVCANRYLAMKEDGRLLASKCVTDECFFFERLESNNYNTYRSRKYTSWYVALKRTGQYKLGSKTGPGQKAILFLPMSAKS
Streptavidin (Streptomyces avidinii), sequence (P22629 whole entry, looked up): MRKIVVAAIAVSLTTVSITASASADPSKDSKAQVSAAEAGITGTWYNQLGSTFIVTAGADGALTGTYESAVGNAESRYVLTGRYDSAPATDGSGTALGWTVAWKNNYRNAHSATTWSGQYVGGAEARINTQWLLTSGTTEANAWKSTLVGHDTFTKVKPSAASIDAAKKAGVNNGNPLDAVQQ
Luciferin 4-monooxygenase (Photinus pyralis), sequence (P08659 whole entry, looked up): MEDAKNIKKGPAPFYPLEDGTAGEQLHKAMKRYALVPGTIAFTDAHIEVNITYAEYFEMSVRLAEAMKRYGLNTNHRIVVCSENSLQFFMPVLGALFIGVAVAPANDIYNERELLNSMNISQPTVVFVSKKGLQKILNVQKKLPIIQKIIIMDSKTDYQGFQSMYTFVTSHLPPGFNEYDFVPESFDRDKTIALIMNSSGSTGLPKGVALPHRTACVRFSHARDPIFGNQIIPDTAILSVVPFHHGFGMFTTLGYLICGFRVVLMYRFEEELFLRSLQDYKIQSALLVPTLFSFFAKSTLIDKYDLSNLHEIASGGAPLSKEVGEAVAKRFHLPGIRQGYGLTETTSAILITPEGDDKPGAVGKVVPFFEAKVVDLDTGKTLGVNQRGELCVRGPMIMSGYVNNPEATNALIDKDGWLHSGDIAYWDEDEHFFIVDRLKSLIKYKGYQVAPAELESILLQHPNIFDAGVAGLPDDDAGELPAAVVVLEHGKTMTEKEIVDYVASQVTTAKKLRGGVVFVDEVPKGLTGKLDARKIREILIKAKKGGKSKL

As to `COc1ccc(O[C@H]2C=C[C@@H](c3ccccc3)O[C@@H]2COC(=O)CCC(C)=NOCC[C@@H]2C=C[C@H](OC(C)=O)[C@@H](COC(C)=O)O2)cc1`, the composite z-score in [1] was 0.545; in experiment [2], -0.129; in [3], 0.151; in [4] it was 0.351; in [5], 0.612; in experiment [6], 0.168. In addition, the composite z-score in the experiment on Lefty1 was 0.342; in experiment [8], 0.193; in experiment [10], -0.0096; in [15], 0.0903; in experiment [16], -0.0736; with Torsin-1A (Homo sapiens) [17] it was 1.56. Moreover, the results for the composite z-score (with Torsin-1A (Homo sapiens) [18]; in experiment [19]) were 0.43 and 0.661, respectively. Also, the z-score was 0.213 in [7]; 1.03 (inactive) in experiment [9]; -1.06 (inactive) in experiment [11]; 0.57 (inactive) in experiment [12]; 0.918 (inactive) in experiment [13]; 0.378 (inactive) in experiment [14].

As for `CC(=O)OC[C@H]1O[C@H](CC=NOC[C@@H](C)[C@H](OCc2ccccc2)C(C)C)C=C[C@@H]1OC(C)=O`, the composite z-score is -1.2 in [1]; 0.284 in experiment [2]; -0.351 in experiment [3]; -0.344 in experiment [4]; 0.264 in experiment [5]; 0.155 in experiment [6]. For the same compound, the composite z-score was 0.752 in the experiment on Lefty1; -0.21 in experiment [8]; -0.0373 in experiment [10]; -0.0152 in experiment [15]; -0.0504 in experiment [16]; -0.0387 with Torsin-1A (Homo sapiens) [17]. Moreover, the composite z-score in the experiment with Torsin-1A (Homo sapiens) [18] was determined as 0.0881; in experiment [19] it was 0.583. Besides, the z-score in experiment [7] is -1.02; in experiment [9] it was 1.34 (inactive); in experiment [11] it was -0.23 (inactive); in experiment [12], -0.369 (inactive); in [13] it was 2.04 (inactive); in experiment [14] it was 0.494 (inactive).

Consider `CC(=O)OC[C@H]1O[C@@H](ON=C(C)CCN2CCc3nc(-c4ccccc4)c(-c4ccccc4)cc3C2)[C@H](OC(C)=O)[C@@H](OC(C)=O)[C@@H]1OC(C)=O`, for which the composite z-score was -0.116 in experiment [1]; 1.11 in experiment [2]; 0.276 in [3]; 0.867 in experiment [4]; 0.992 in [5]; 1.19 in experiment [6]. Moreover, the composite z-score in the experiment on Lefty1 came to 0.699; in experiment [8], 0.491; in experiment [10], 0.344; in [15] it was 0.65; in [16] it was 0.134; with Torsin-1A (Homo sapiens) [17], 0.054. Also, the composite z-score in the experiment with Torsin-1A (Homo sapiens) [18] is 0.257; in experiment [19], 1.12. Also, the z-score in [7] was 1.13; in experiment [9] it was 0.93 (inactive); in [11], -0.228 (inactive); in experiment [12], 0.305 (inactive); in [13] it was 1.41 (inactive); in experiment [14], 0.0789 (inactive).

For `CO[C@@H]1COC(=O)[C@@H]2CCCN2C(=O)[C@@H](C)COC(=O)[C@H](COCc2ccccc2)NC(=O)CC=C[C@H]1C`, the composite z-score worked out at 0.284 in experiment [1]; 0.692 in experiment [2]; 0.0252 in experiment [3]; 0.385 in experiment [4]; 0.421 in experiment [5]; 0.27 in [6]. Also, the composite z-score in the experiment with Lefty1 is 0.698; in experiment [8], -0.07; in experiment [10], -0.127; in [15], 0.107; in experiment [16], -0.172; with Torsin-1A (Homo sapiens) [17], 0.999. For the same compound, the results for the composite z-score (with Torsin-1A (Homo sapiens) [18]; in experiment [19]) were 0.121 and 0.731, respectively. Also, the z-score in experiment [7] is -0.714; in experiment [9], 0.951 (inactive); in experiment [11] it was -0.388 (inactive); in experiment [12], -0.623 (inactive); in experiment [13], -0.799 (inactive); in experiment [14] it was 0.435 (inactive).

`CCCNC(=O)[C@@H]1c2ccccc2C(=O)N(Cc2ccccc2Cl)[C@H]1c1ccc(CO)cc1`: the composite z-score in [1] came out at 2.58; in experiment [2], 1.19; in experiment [3], 0.497; in experiment [4], 0.691; in [5], 1.36; in experiment [6], 1.3. The composite z-score worked out at 1.1 in the experiment with Lefty1; 1.09 in experiment [8]; 0.4 in [10]; 0.802 in [15]; 0.264 in experiment [16]; 0.174 with Torsin-1A (Homo sapiens) [17]. The composite z-score worked out at 0.461 with Torsin-1A (Homo sapiens) [18] and 1.9 in experiment [19]. Besides, the z-score in experiment [7] is 3.16; in experiment [9] it was -1.54 (inactive); in experiment [11], -1.44 (inactive); in experiment [12] it was 0.378 (inactive); in experiment [13], -0.412 (inactive); in experiment [14], -0.366 (inactive).

The values above are taken from PubChem BioAssay.
